In PubChem BioAssay AID720569 (National Center for Advancing Translational Sciences (NCATS), 2013):
The list shows a part of the results. Records with an inconclusive call do not appear. Active and inactive are the calls of the source. Calls come from the whole dose curve; as a rule, active = well fitted inhibition curve with a large enough effect; inconclusive = small, poorly fitted or top-dose-only effect; inactive = no such curve, though single readings can be large or run the other way.
Note: nearly all actives have a fitted effect of over 70% in size.
Potency is the fitted concentration of half-maximal effect.

Each molecule was assayed on pyruvate kinase (Trypanosoma brucei) (assay: qHTS of Trypanosoma Brucei Inhibitors: Confirmatory Assay for Cherry-picked Compounds). Settings: recombinant TbPYK, Kinase-Glo ATP luminescence.
Source text: Members of the Trypanosomatidae family of parasitic protozoans cause a spectrum of diseases throughout the tropical and subtropical world. Sleeping sickness, caused by two subspecies of Trypanosoma brucei, is endemic to areas of sub-Saharan Africa, while Chagas' disease, a manifestation of Trypanosoma cruzi infection, is prevalent throughout Central and South America. In addition, many species of Leishmania are responsible for a range of cutaneous and visceral diseases, causing ulcers, destructive lesions and kalaazar, a lethal infection of the viscera. These diseases cause severe public health and economic burdens on populations that are often already caught in a tragic cycle of poverty, poor nutrition and disease. Collectively, parasites of the trypanosomatid family infect 30 million people worldwide (~500 million live in endemic areas), and account for ~130K deaths annually. Existing treatments have developed little in the past 50 years, and suffer from toxicity, poor efficacy and resistance; the goal of this project is to develop lead drugs that will be suitable for entry into pre-clinical trials. […] Glycolysis in axenically cultured T. cruzi, representing the intracellular pathogenic stage, is also essential for these parasites. {Engel, 1987} This project aims to discover and optimize selective inhibitors of the glycolytic enzyme pyruvate kinase (PYK) from Trypanosoma brucei, the parasite that causes sleeping sickness. […] Trypanosomatid PYKs show significant differences from their human counterparts including only 47-50% sequence identity and different allosteric and activation properties.{Callens, 1992} To this end, a qHTS was done against the MLSMR to discover inhibitors. NIH Molecular Libraries Probe Production Network [MLPCN] NIH Chemical Genomics Center [NCGC] Grant: MH095452 PI Name: Malcolm Walkinshaw, University of Edinburgh
Two uL of TbPYK/substrate buffer (columns 1-3, 5-48) are dispensed into Greiner white solid bottom 1536-well assay plates; column 4 receives only TEA buffer as 0x TbPYK controls. Compounds are then transferred via Kalypsys pin tool equipped with 1536-pin array (10 nL slotted pins, V&P Scientific, San Diego, CA). Following addition of compound, 2 uL of ADP (130 uM final concentration, all columns) is added to initiate the reaction. The plates are then incubated at room temperature for 45 minutes. Kinase-Glo Plus reagent is added (3 uL) and plates incubated for 10 minutes, before being transferred to a ViewLux high-throughput CCD imager (PerkinElmer) wherein single end-point measurements of luminescence are acquired using a clear filter. All reagents are diluted in an assay buffer consisting of 50 mM TEA (pH 7.2), 100 mM KCl, 10 mM MgCl2, 0.05% BSA and 0.01% Tween-20. […]
For `Cc1ccc2c(c1)=C/C(=C\c1c(O)[nH]c(=O)[nH]c1=O)C(=O)N=2`, the Potency was 17.8 µM (active).
For `O=C(O)CCn1cc(C=C2C(=O)NC(=S)NC2=O)c(-c2cccc(Br)c2)n1`, the Potency was 6.31 µM (active).
In the case of `COc1ccc(N2C(=O)/C(=C/c3ccco3)C(=O)NC2=S)cc1`, the Potency is reported as 14.1 µM (active).
`O=C1NC(=O)N(c2ccccc2)C(=O)/C1=C/c1ccc([N+](=O)[O-])s1` was tested, and the Potency was 8.91 µM (active).
